Reference: PubChem BioAssay AID1159580 (chemical genetic matrix, 2015)
Among all 5,500 compounds or so, about 2,000 (36%) were called active. Roughly 18% stayed inconclusive and do not appear here. No stated cut-off is given here; in the data, active means normalized growth mostly below about 0.91 (no sharp cut-off); inconclusive means no clear call, values can overlap the other calls; inactive means mostly above about 0.92. The list shows a part of the results.

Experiment: chemical genetic growth profiling, strain panel (AID 1159580);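 further: tested at 20 µM; growth read once vehicle control cultures reached saturation at 30 °C; 1 = growth at the plate median or of vehicle wells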
Conditions: growth OD
[1] = S. cerevisiae deletion strains, locus YAL013W, strain DEP1, stronger effect = lower value
[2] = S. cerevisiae deletion strains, locus YBR229C, strain ROT2, stronger effect = lower value
[3] = S. cerevisiae deletion strains, locus YDL101C, strain DUN1, stronger effect = lower value
[4] = S. cerevisiae deletion strains, locus YDR150W, strain NUM1, stronger effect = lower value
[5] = S. cerevisiae deletion strains, locus YEL061C, strain CIN8, stronger effect = lower value
[6] = S. cerevisiae deletion strains, locus YGR078C, strain PAC10, stronger effect = lower value
[7] = S. cerevisiae deletion strains, locus YGR229C, strain SMI1, stronger effect = lower value
[8] = S. cerevisiae deletion strains, locus YHR030C, strain SLT2, stronger effect = lower value
[9] = S. cerevisiae deletion strains, locus YHR087W, strain rtc3, stronger effect = lower value
[10] = S. cerevisiae deletion strains, locus YJL187C, strain SWE1, stronger effect = lower value
[11] = S. cerevisiae deletion strains, locus YJR043C, strain POL32, stronger effect = lower value
[12] = S. cerevisiae deletion strains, locus YJR075W, strain HOC1, stronger effect = lower value
[13] = S. cerevisiae deletion strains, locus YKL190W, strain CNB1, stronger effect = lower value
[14] = S. cerevisiae deletion strains, locus YLR039C, strain RIC1, stronger effect = lower value
[15] = S. cerevisiae deletion strains, locus YLR058C, strain SHM2 (second series), stronger effect = lower value
[16] = S. cerevisiae deletion strains, locus YLR085C, strain ARP6, stronger effect = lower value
[17] = S. cerevisiae deletion strains, locus YLR262C, strain YPT6, stronger effect = lower value
[18] = S. cerevisiae deletion strains, locus YML094W, strain GIM5, stronger effect = lower value
[19] = S. cerevisiae deletion strains, locus YMR219W, strain ESC1, stronger effect = lower value
[20] = S. cerevisiae deletion strains, locus YMR263W, strain SAP30, stronger effect = lower value
[21] = S. cerevisiae deletion strains, locus YNL153C, strain GIM3, stronger effect = lower value
[22] = S. cerevisiae deletion strains, locus YNL298W, strain CLA4 (second series), stronger effect = lower value
[23] = S. cerevisiae deletion strains, locus YNL322C, strain KRE1, stronger effect = lower value
[24] = S. cerevisiae deletion strains, locus YNR030W, strain Alg12, stronger effect = lower value
[25] = S. cerevisiae deletion strains, locus YPL055C, strain LGE1, stronger effect = lower value
[26] = S. cerevisiae deletion strains, locus YPL241C, strain CIN2, stronger effect = lower value
[27] = S. cerevisiae deletion strains, locus YPR135W, strain CTF4, stronger effect = lower value

Measured: normalized growth

CC1=C(OS(=O)(=O)c2cc(C)c(Cl)cc2Cl)C(=O)CC1
active: [25] 1.24 [resistant]
inactive: [1] 0.993 | [2] 0.956 | [3] 0.968 | [4] 0.986 | [5] 1 | [6] 0.98 | [7] 0.968 | [8] 0.85 | [9] 0.974 | [10] 0.986 | [11] 0.991 | [12] 0.984 | [13] 0.976 | [14] 0.849 | [15] 0.968 | [16] 0.955 | [17] 0.866 | [18] 1 | [19] 0.985 | [20] 0.977 | [21] 0.971 | [22] 0.914 | [23] 0.97 | [24] 0.968 | S. cerevisiae deletion strains, locus YOL006C, strain TOP1, stronger effect = lower value 0.897 | [26] 0.98 | [27] 0.87

COc1ccccc1N1CCN(S(=O)(=O)c2cc(C)c(Cl)cc2C)CC1
inactive: [1] 0.985 | [2] 0.991 | [3] 0.957 | [4] 0.958 | [5] 0.994 | [6] 0.97 | [8] 1.01 | [9] 0.959 | [10] 0.991 | [11] 1 | [12] 0.989 | [13] 0.987 | [14] 0.981 | [15] 0.988 | [16] 1.01 | [17] 0.976 | [18] 0.958 | [19] 1 | [20] 1 | [21] 0.996 | [22] 0.982 | [23] 0.994 | [24] 0.982 | [25] 0.953 | [26] 1.06 | [27] 0.874 | S. cerevisiae strains, strain wild type, stronger effect = lower value 0.985

c1ccc2sc(C3(N4CCCCC4)CCCCC3)cc2c1
inactive: [1] 0.964 | S. cerevisiae deletion strains, locus YAL040C, strain CLN3, stronger effect = lower value 1.01 | S. cerevisiae deletion strains, locus YCL061C, strain MRC1 (second series), stronger effect = lower value 0.995 | [4] 1 | S. cerevisiae deletion strains, locus YDR363W, strain ESC2, stronger effect = lower value 0.937 | S. cerevisiae deletion strains, locus YER002W, strain NOP16, stronger effect = lower value 1.01 | [6] 0.983 | [7] 0.93 | [20] 1 | S. cerevisiae deletion strains, locus YMR307W, strain GAS1, stronger effect = lower value 0.976 | S. cerevisiae deletion strains, locus YNL128W, strain TEP1, stronger effect = lower value 0.988 | [21] 1.01 | S. cerevisiae deletion strains, locus YNL175C, strain NOP13, stronger effect = lower value 1.03 | S. cerevisiae deletion strains, locus YNL197C, strain WHI3, stronger effect = lower value 0.986 | S. cerevisiae deletion strains, locus YNL224C, strain SQS1, stronger effect = lower value 1 | S. cerevisiae deletion strains, locus YOR083W, strain WHI5 (second series), stronger effect = lower value 1.04 | [25] 0.907

COc1cc(/C=C/C(=O)/C=C(O)/C=C/c2ccc(O)c(OC)c2)ccc1O
active: S. cerevisiae deletion strains, locus YAL021C, strain ccr4, stronger effect = lower value 0.0789 | S. cerevisiae deletion strains, locus YAL026C, strain drs2, stronger effect = lower value 0.118 | S. cerevisiae deletion strains, locus YAL030W, strain snc1, stronger effect = lower value 0.157 | S. cerevisiae deletion strains, locus YBL061C, strain skt5, stronger effect = lower value 0.175 | S. cerevisiae deletion strains, locus YBR009C, strain hhf1, stronger effect = lower value 0.149 | S. cerevisiae deletion strains, locus YBR023C, strain chs3, stronger effect = lower value 0.172 | S. cerevisiae deletion strains, locus YBR171W, strain sec66, stronger effect = lower value 0.132 | S. cerevisiae deletion strains, locus YBR231C, strain swc5, stronger effect = lower value 0.091 | S. cerevisiae deletion strains, locus YBR279W, strain paf1, stronger effect = lower value 0.307 | S. cerevisiae deletion strains, locus YCL011C, strain gbp2, stronger effect = lower value 0.184 | S. cerevisiae deletion strains, locus YCL016C, strain dcc1, stronger effect = lower value 0.4 | S. cerevisiae deletion strains, locus YCL061C, strain MRC1, stronger effect = lower value 0.216 | S. cerevisiae deletion strains, locus YCL069W, strain vba3, stronger effect = lower value 0.224 | S. cerevisiae deletion strains, locus YCR088W, strain abp1, stronger effect = lower value 0.265 | S. cerevisiae deletion strains, locus YDL005C, strain med2, stronger effect = lower value 0.089 | S. cerevisiae deletion strains, locus YDL040C, strain nat1, stronger effect = lower value 0.0875 | S. cerevisiae deletion strains, locus YDR001C, strain nth1, stronger effect = lower value 0.249 | S. cerevisiae deletion strains, locus YDR069C, strain doa4, stronger effect = lower value 0.0822 | S. cerevisiae deletion strains, locus YDR137W, strain rgp1, stronger effect = lower value 0.149 | S. cerevisiae deletion strains, locus YDR159W, strain sac3, stronger effect = lower value 0.112 | S. cerevisiae deletion strains, locus YDR195W, strain ref2 0.156 | S. cerevisiae deletion strains, locus YDR297W, strain sur2, stronger effect = lower value 0.187 | S. cerevisiae deletion strains, locus YDR334W, strain swr1, stronger effect = lower value 0.109 | S. cerevisiae deletion strains, locus YDR335W, strain msn5, stronger effect = lower value 0.0992 | S. cerevisiae deletion strains, locus YDR392W, strain spt3, stronger effect = lower value 0.14 | S. cerevisiae deletion strains, locus YEL003W, strain gim4, stronger effect = lower value 0.0989 | S. cerevisiae deletion strains, locus YEL037C, strain rad23, stronger effect = lower value 0.155 | S. cerevisiae deletion strains, locus YEL061C, strain CIN8 (second series), stronger effect = lower value 0.243 | S. cerevisiae deletion strains, locus YER015W, strain faa2, stronger effect = lower value 0.119 | S. cerevisiae deletion strains, locus YER016W, strain bim1, stronger effect = lower value 0.396 | S. cerevisiae deletion strains, locus YER111C, strain swi4, stronger effect = lower value 0.094 | S. cerevisiae deletion strains, locus YER155C, strain BEM2 (second series), stronger effect = lower value 0.242 | S. cerevisiae deletion strains, locus YFR010W, strain ubp6, stronger effect = lower value 0.187 | S. cerevisiae deletion strains, locus YGL167C, strain pmr1, stronger effect = lower value 0.177 | S. cerevisiae deletion strains, locus YGL173C, strain kem1, stronger effect = lower value 0.107 | S. cerevisiae deletion strains, locus YGL227W, strain vid30, stronger effect = lower value 0.507 | S. cerevisiae deletion strains, locus YGL240W, strain doc1, stronger effect = lower value 0.399 | S. cerevisiae deletion strains, locus YGL253W, strain hxk2, stronger effect = lower value 0.224 | S. cerevisiae deletion strains, locus YHR013C, strain ard1, stronger effect = lower value 0.178 | S. cerevisiae deletion strains, locus YHR027C, strain rpn1, stronger effect = lower value 0.0816 | [8] 0.653 | S. cerevisiae deletion strains, locus YHR079C, strain IRE1, stronger effect = lower value 0.574 | S. cerevisiae deletion strains, locus YHR142W, strain chs7, stronger effect = lower value 0.0884 | S. cerevisiae deletion strains, locus YJL092W, strain hpr5, stronger effect = lower value 0.222 | S. cerevisiae deletion strains, locus YJL095W, strain BCK1 (second series), stronger effect = lower value 0.0924 | S. cerevisiae deletion strains, locus YJL095W, strain BCK1, stronger effect = lower value 0.546 | S. cerevisiae deletion strains, locus YJL115W, strain asf1, stronger effect = lower value 0.313 | S. cerevisiae deletion strains, locus YJL129C, strain trk1, stronger effect = lower value 0.108 | S. cerevisiae deletion strains, locus YJL154C, strain vps35, stronger effect = lower value 0.251 | S. cerevisiae deletion strains, locus YJL164C, strain tpk1, stronger effect = lower value 0.143 | S. cerevisiae deletion strains, locus YJL166W, strain qcr8, stronger effect = lower value 0.0762 | S. cerevisiae deletion strains, locus YKL160W, strain elf1, stronger effect = lower value 0.433 | S. cerevisiae deletion strains, locus YKR026C, strain gcn3, stronger effect = lower value 0.229 | S. cerevisiae deletion strains, locus YKR091W, strain srl3, stronger effect = lower value 0.304 | S. cerevisiae deletion strains, locus YLL001W, strain dnm1, stronger effect = lower value 0.212 | S. cerevisiae deletion strains, locus YLL026W, stronger effect = lower value 0.131 | S. cerevisiae deletion strains, locus YLL041C, strain sdh2, stronger effect = lower value 0.0974 | S. cerevisiae deletion strains, locus YLR027C, strain aat2, stronger effect = lower value 0.161 | S. cerevisiae deletion strains, locus YLR113W, strain HOG1, stronger effect = lower value 0.227 | S. cerevisiae deletion strains, locus YLR221C, strain rsa3, stronger effect = lower value 0.204 | S. cerevisiae deletion strains, locus YLR258W, strain gsy2, stronger effect = lower value 0.17 | S. cerevisiae deletion strains, locus YLR262C, strain YPT6 (second series), stronger effect = lower value 0.142 | S. cerevisiae deletion strains, locus YLR320W, strain mms22, stronger effect = lower value 0.163 | S. cerevisiae deletion strains, locus YLR342W, strain FKS1, stronger effect = lower value 0.173 | S. cerevisiae deletion strains, locus YLR357W, strain rsc2, stronger effect = lower value 0.34 | S. cerevisiae deletion strains, locus YLR370C, strain arc18, stronger effect = lower value 0.171 | S. cerevisiae deletion strains, locus YLR384C, strain iki3, stronger effect = lower value 0.155 | S. cerevisiae deletion strains, locus YML120C, strain ndi1, stronger effect = lower value 0.115 | S. cerevisiae deletion strains, locus YMR058W, strain fet3, stronger effect = lower value 0.0838 | S. cerevisiae deletion strains, locus YMR125W, strain sto1, stronger effect = lower value 0.16 | S. cerevisiae deletion strains, locus YMR129W, stronger effect = lower value 0.276 | S. cerevisiae deletion strains, locus YMR205C, strain PFK2, stronger effect = lower value 0.134 | S. cerevisiae deletion strains, locus YMR231W, strain pep5, stronger effect = lower value 0.134 | S. cerevisiae deletion strains, locus YNL071W, strain lat1, stronger effect = lower value 0.269 | S. cerevisiae deletion strains, locus YNL183C, strain NPR1, stronger effect = lower value 0.761 | S. cerevisiae deletion strains, locus YNL209W, strain ssb2, stronger effect = lower value 0.0983 | S. cerevisiae deletion strains, locus YNL248C, strain rpa49, stronger effect = lower value 0.443 | S. cerevisiae deletion strains, locus YNL322C, strain KRE1 (second series), stronger effect = lower value 0.16 | S. cerevisiae deletion strains, locus YNR049C, strain mso1, stronger effect = lower value 0.175 | S. cerevisiae deletion strains, locus YOR001W, strain rrp6, stronger effect = lower value 0.139 | S. cerevisiae deletion strains, locus YOR070C, strain gyp1, stronger effect = lower value 0.416 | S. cerevisiae deletion strains, locus YOR080W, strain dia2, stronger effect = lower value 0.0852 | S. cerevisiae deletion strains, locus YOR083W, strain WHI5, stronger effect = lower value 0.203 | S. cerevisiae deletion strains, locus YOR106W, strain vam3, stronger effect = lower value 0.0922 | S. cerevisiae deletion strains, locus YOR231W, strain MKK1, stronger effect = lower value 0.575 | S. cerevisiae deletion strains, locus YOR265W, strain rbl2, stronger effect = lower value 0.159 | S. cerevisiae deletion strains, locus YOR270C, strain vph1, stronger effect = lower value 0.115 | S. cerevisiae deletion strains, locus YOR290C, strain snf2, stronger effect = lower value 0.101 | S. cerevisiae deletion strains, locus YPL051W, strain arl3, stronger effect = lower value 0.118 | S. cerevisiae deletion strains, locus YPL078C, strain atp4, stronger effect = lower value 0.182 | S. cerevisiae deletion strains, locus YPL106C, strain sse1, stronger effect = lower value 0.251 | S. cerevisiae deletion strains, locus YPL240C, strain hsp82, stronger effect = lower value 0.294 | S. cerevisiae deletion strains, locus YPL256C, strain CLN2, stronger effect = lower value 0.494
inactive: S. cerevisiae deletion strains, locus YJR066W, strain TOR1, stronger effect = lower value 0.828
